Rows were chosen to be rich in hits. Some 12% of all compounds tested hit in one or more screens of this group.
Sfp PPTase inh = inhibitors of Bacillus subtilis Sfp phosphopantetheinyl transferase | Q9F4F7 | Biochemical Sfp PPTase activity, qHTS | Potency, µM, inactives show largest response in the series, negative = inhibition, most hits filed as inhibitors | actives 3.5% (n = 310,000) | AID 1490;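 note: the enzyme is Sfp with the accession as filed and its product quenches rhodamine fluorescence; 0% = enzyme reaction without inhibitor and -100% = no enzyme wells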
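With Hepes-Na pH 7.6 buffer containing 10 mM MgCl2, Sfp (15 nM) modified BHQ-2-YbbR (12.5 uM) using rhodamine-CoA (5 uM). Two reads 30 minutes apart at 525/598 nm yielded each well's rate.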
Gal4-VP16 FLuc = Gal4-VP16 reporter inhibition counter-screen; Potency, µM (doses to about 53.6 µM), for the others: at the top dose activity, negative = inhibition, most hits filed as inhibitors; Drosophila S2 Gal4-VP16 UAS-luciferase, luminescence, 20 h; actives 3.5% (n = 310,000); AID 2546;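 note: Gal4-VP16 expression switched on by copper sulfate through the metallothionein promoter; nearly all actives have a fitted effect of over 50% in size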
PLK1 PBD block = blocks phosphopeptide binding to human PLK1 polo-box domain. AID 720504. P53350. actives 2.8% (n = 360,000). Plk1 PBD binding of FITC phosphopeptide, fluorescence polarization. Potency, µM, for the others: max response, negative = inhibition, actives largely listed as inhibitors; note: series mostly up to about 57 µM; nearly all actives have a fitted effect of over 65% in size
ALDH1A1 block = inhibitors of human aldehyde dehydrogenase 1A1; P00352; Purified ALDH1A1, NADH fluorescence, propionaldehyde substrate; Potency, µM (series often up to 75.3 µM), without a hit: top-dose activity, negative = inhibition, actives largely listed as inhibitors; actives 7.3% (n = 220,000); AID 1030; active = well fitted inhibition curve with a large enough effect, not every such curve was filed as active; inconclusive = small, poorly fitted or top-dose-only effect, or another doubt; inactive = no such curve, though single readings can be large or run the other way;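 note: plate controls were no enzyme wells and a reference inhibitor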
RORg inh = blocks mouse ROR gamma transcriptional activity | P51450 | actives 5.4% (n = 310,000) | Potency, µM (top dose mostly 53.6 µM), for the others: at the highest dose activity change, negative = inhibition, usual class: inhibitors | Drosophila S2 Gal4-RORgamma UAS-luciferase reporter, 20 h; note: nearly all actives have a fitted effect of over 60% in size
Target sequence (P51450 whole entry, looked up, the tested form may be a part): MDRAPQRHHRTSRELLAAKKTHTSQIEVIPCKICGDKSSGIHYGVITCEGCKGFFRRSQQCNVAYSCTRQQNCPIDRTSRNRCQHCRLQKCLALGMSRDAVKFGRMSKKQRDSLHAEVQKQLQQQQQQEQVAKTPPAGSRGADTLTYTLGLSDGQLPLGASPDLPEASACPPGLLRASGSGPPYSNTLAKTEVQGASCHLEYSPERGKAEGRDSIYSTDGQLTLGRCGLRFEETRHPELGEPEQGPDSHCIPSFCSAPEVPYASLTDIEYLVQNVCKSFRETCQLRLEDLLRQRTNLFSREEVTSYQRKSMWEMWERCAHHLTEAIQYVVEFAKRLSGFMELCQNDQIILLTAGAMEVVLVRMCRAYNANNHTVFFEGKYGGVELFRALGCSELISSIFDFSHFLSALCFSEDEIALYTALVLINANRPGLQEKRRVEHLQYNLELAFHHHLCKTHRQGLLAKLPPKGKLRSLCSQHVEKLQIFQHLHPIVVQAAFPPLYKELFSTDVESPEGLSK
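Drosophila Schneider cells stably carrying a metallothionein-driven Gal4 DBD–ROR gamma fusion and a UAS-Photinus luciferase reporter were exposed to compound for 1 hr, then induced with copper sulfate (700 uM final) for 20 hr at ambient temperature before luminescence reading.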
* hit, by the source's call; ? = inconclusive; . = not tested or not shown; [ ] = remark or other dose. Unless noted, calls come from the whole dose curve; as a rule, active = well fitted curve in the direction sought with a large enough effect; inconclusive = small, poorly fitted or top-dose-only effect, or another doubt; inactive = no such curve, though single readings can be large; an effect the other way counts as inactive or inconclusive. Unless noted, % is set by controls: 0 for no effect and ±100 for the full control effect; potency is the fitted concentration of half-maximal effect.

SMILES	Sfp PPTase inh	Gal4-VP16 FLuc	PLK1 PBD block	ALDH1A1 block	RORg inh
O=S1(=O)c2ccc(Br)cc2OC(COCc2ccccc2)CN1Cc1ccccc1 (configuration not stated)	.	.	24µM*	.	.
CCn1c(O)c(C2=c3ccccc3=NC2=O)c2cc(Br)ccc21	-21%	-9%	-17%	7%	?
CC[n+]1c(/C=C/Nc2ccccc2)sc2ccccc21	-18%	-26%	-14%	-3%	23%
COc1ccccc1NC(=O)Cn1c(C)cc(=O)c2cccc(OC)c21	-15%	28µM*	2%	.	-33%
Cc1ccc(S(=O)(=O)/N=C/c2ccc(N(C)C)cc2)cc1	23%	-2%	?	13µM*	10%[10 µM]
Cc1c(C(=O)O)cnc2c([N+](=O)[O-])cnn12	7%	0%	3.4µM*	4%	-1%
CCC(=O)N1CCC1(C)C(=O)Nc1ccccc1 (configuration not stated)	.	.	-7%	.	.
CCOC(=O)C1=CCC(c2ccc(C#N)cc2)N(S(=O)(=O)c2ccc(C)cc2)C1 (configuration not stated)	.	.	-2%	.	.
COc1cccc(-c2csc(NNC(=O)c3cccs3)n2)c1	-19%	10µM*	-10%	.	2.2µM*
Cc1ccc(C)c(N2CCN(C(=O)c3nn(C)c4c3CS(=O)(=O)c3ccccc3-4)CC2)c1	-2%	-6%	-6%	.	33%
COc1ccc(NC(=O)c2cc3ccccc3cc2OC)cc1	14%	0%	30µM*	.	?
CN(C)Cc1ccc(-c2cc3onc(-c4ccccc4)c3c(=O)n2C)cc1	.	.	.	-4%[13.5 µM]	.
Cc1cccc(CCNC(=O)c2cccc(N3CCCC3=O)c2)c1	19%	-15%	-5%	.	10µM*
CCOC(=O)/C=C/C(=O)OCC(=O)Nc1c(Cl)cccc1Cl	5%	2%	-27%	-2%	-16%
CCOC(=O)c1nn(-c2cccc(Cl)c2)c2nc(CC(C)C)c(C#N)c(=O)n12	1%	-10%	-5%	?	-1%
COC(=O)/C=C/c1ccc(C(=O)NCC(=O)N[C@@H](CCC(=O)OC)C(=O)N[C@@H](CC(C)C)C(N)=O)cc1	18%	12%	.	?	31%
S=c1[nH]nc(-c2cccnc2)n1/N=C/c1ccccc1	-14%	-9%	-3%	.	?
COc1ccc(CCN2CCCn3c2nc2c3c(=O)n(CC(N)=O)c(=O)n2C)cc1OC	-24%	-7%	5%	.	18%
CCCc1nc2c3ccccc3ccn2c1CC1CCCCC1	.	.	0%	.	.
Cc1cc(OCC(=O)Nc2ccc3oc(-c4ccncc4)nc3c2)ccc1Cl	4%	17%	1%	3%	-1%
Cc1cc2nc(C3CCCCC3)c(CC(C)(C)C)n2c(C)c1Br	.	.	5%	.	.
COC(=O)C/C=C/C(C)C(OC)c1ccccc1Br (configuration not stated)	15%	-6%[10 µM]	.	4%[13.5 µM]	10%[10 µM]
O=C1CSC(=S)N1/N=C/c1cc(Br)ccc1O	-15%	?	.	.	11µM*
O=C1C(Cc2c[nH]c3ccccc23)NC(=S)N1C1CCCCC1 (configuration not stated)	3%	?	-10%	-5%	20µM*
O=C(NS(=O)(=O)Nc1ccccc1)C1=C(N2CCCC2)COC1=O	.	.	-14%	.	.
SMILES	Sfp PPTase inh	Gal4-VP16 FLuc	PLK1 PBD block	ALDH1A1 block	RORg inh
CC(/C=N/NC(=O)CSc1nc2ccccc2n1C)=C\c1ccco1	-20%	20%	-16%	13µM*	12%
NC(N)=NS(=O)(=O)c1ccc(NC(=S)NC(=O)c2ccc3c(c2)OCO3)cc1	?	-8%	24µM*	25µM*	4%
Cc1ccc(S(=O)(=O)NCCC(=O)N2CCOCC2)cc1C	.	.	2%	.	.
Cc1ccc(N2CCN(C(=O)C(=O)c3ccc4c(c3)OCO4)CC2)cc1	.	.	-16%	.	.
CC(Cl)C(=O)NNC(=O)CNS(=O)(=O)c1ccccc1 (configuration not stated)	6%	28%	27µM*	4%	27%
Cc1cc(-c2c(C)[nH]n(-c3ccc(Cl)cc3)c2=O)n[nH]1	25%	0.63µM*	-7%	28%	0.11µM*
Oc1ccc(-c2cn3c(n2)SCC3)cc1O	18µM*	?	24µM*	6.3µM*	-35%
c1cncc(-c2cncnc2NC2CCNCC2)c1	-6%	-6%	.	25µM*	26%
Nc1cc(S(=O)(=O)Nc2ccccc2Cl)ccc1N1CCCC1	-4%	?	-6%	.	-7%
CCCCN1C(=O)C(CC(=O)NCCCCc2ccccc2)CC(C(=O)N(C)C)=C1C (configuration not stated)	.	.	-10%	.	.
CC(=O)N1CCN(c2ccc(NC(=O)/C=C/c3ccccc3)cc2)CC1	13%	4%	-10%	-6%	-9%
COc1ncc2nc(-c3cc(F)cc(F)c3)c(=O)n(-c3ccccc3)c2n1	2%	3%	.	-9%	-2%
Cc1c(N/C=C(\Cl)C(=O)C(F)(F)F)c(=O)n(-c2ccccc2)n1C	22µM*	8%	-3%	32µM*	-30%
Cc1ccc(C2=NC(C)(C)N=C2SCC(=O)Nc2ccc(Cl)cc2)cc1	2%	9%	-23%	22µM*	30%
O=S(=O)(c1ccccc1)C(/C=N\O)/C=C/c1ccccc1 (configuration not stated)	50µM*	3%	3µM*	11µM*	?
COCCCNC(=O)C[C@@H]1C[C@@]2(C(=O)OC)CC(C)(C)CC=C2N(Cc2ccc3c(c2)OCO3)C1=O	.	.	2%	.	.
C=CCNC(=O)CSc1nnc(-c2ccccn2)n1Cc1ccccc1	5%	8%	-2%	35µM*	8%
Clc1ccccc1CO/N=C1\CCCc2nonc21	7%	3%	2%	-7%	41%
COc1ccc(C(C)=O)cc1Cn1c(C)c(C(=O)NCCC#N)sc1=O	.	.	-1%	.	.
Cc1cc(O)ccc1Nc1nc2ccccc2nc1Nc1ccc(O)cc1C	56µM*	7%	?	22µM*	30%
O/N=C/c1ccc2cccc(OCc3ccccc3)c2n1	-8%	0%	1%	.	-1%
Cc1ccc(NC(=O)C2(C)CCN2Cc2cccc3c2OCO3)cc1O (configuration not stated)	.	.	5%	.	.
COc1ccc(CCNC(=S)NC(=O)c2ccccc2)cc1OC	-27%	7.1µM*	-10%	?	4.5µM*
Cc1cccc(/C=N/NC(=O)Cn2nccc2C)n1	50µM*	-4%	-3%	8%	?
Cc1ccccc1C(=O)NN1C(=O)CSC1=S	-23%	-1%	-7%	5%	?
COc1ccc(-c2nc3cnc(N4CCN(C)CC4)nc3n(C)c2=O)cc1	27%	4%	.	?	-18%
O=C(Nc1ccc(-c2nc3ccccc3s2)cc1)C1=COCCO1	24%	4.5µM*	-5%	?	2µM*
Cc1cc2nc(CCN(C(=S)NCC3CCCO3)C3CCCC3)[nH]c2cc1C (configuration not stated)	7%	?	6%	-12%	13µM*
O=C(CSCC(=O)NN=Cc1ccccc1O)NN=Cc1ccccc1O	.	.	2%	.	.
Cc1ccsc1/C=N/NC(=O)c1ccccn1	56µM*	?	3%	-9%	-7%[10 µM]
